MPTP inh: inhibitors of mitochondrial permeability transition pore; isolated mouse mitochondria, Ca2+ swelling absorbance, 30 min; inhibition, % at 10 µM; 360,000 tested, 1.4% active;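 active means inhibition of 50% or more, scaled per plate between neutral and stimulator controls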
CSC inhib: cancer stem cell inhibition. inhibition, % at 7.5 µM. 300,000 tested, 1.1% active. AID 2717. cancer stem cell-like cells viability, luminescence; in the data active means inhibition above about 75%; tested in HMLE shEcad cells
Mdm2-MdmX inh: disrupts the human Mdm2-MdmX interaction. O15151+Q00987. SaOS-2 split-luciferase Mdm2/MdmX complementation, luminescence. inhibition, % at 8 µM. 330,000 tested, 3% active. AID 485346;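 active means inhibition of at least 50% at 8 µM in the primary screen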
Target sequence (O15151 whole entry, looked up): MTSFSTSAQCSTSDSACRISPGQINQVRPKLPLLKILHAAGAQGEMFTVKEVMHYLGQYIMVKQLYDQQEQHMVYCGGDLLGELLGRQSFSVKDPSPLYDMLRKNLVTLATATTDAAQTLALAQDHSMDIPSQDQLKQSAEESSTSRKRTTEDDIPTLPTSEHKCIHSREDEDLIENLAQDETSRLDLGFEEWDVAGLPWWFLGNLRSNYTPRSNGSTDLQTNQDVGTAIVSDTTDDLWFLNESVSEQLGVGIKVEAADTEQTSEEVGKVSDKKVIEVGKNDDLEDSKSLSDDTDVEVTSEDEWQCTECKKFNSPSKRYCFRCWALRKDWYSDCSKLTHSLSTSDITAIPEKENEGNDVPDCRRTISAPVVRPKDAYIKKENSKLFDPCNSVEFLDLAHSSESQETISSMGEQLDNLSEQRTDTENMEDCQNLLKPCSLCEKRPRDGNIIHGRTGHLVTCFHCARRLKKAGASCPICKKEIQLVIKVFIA
Target sequence (Q00987 whole entry, looked up): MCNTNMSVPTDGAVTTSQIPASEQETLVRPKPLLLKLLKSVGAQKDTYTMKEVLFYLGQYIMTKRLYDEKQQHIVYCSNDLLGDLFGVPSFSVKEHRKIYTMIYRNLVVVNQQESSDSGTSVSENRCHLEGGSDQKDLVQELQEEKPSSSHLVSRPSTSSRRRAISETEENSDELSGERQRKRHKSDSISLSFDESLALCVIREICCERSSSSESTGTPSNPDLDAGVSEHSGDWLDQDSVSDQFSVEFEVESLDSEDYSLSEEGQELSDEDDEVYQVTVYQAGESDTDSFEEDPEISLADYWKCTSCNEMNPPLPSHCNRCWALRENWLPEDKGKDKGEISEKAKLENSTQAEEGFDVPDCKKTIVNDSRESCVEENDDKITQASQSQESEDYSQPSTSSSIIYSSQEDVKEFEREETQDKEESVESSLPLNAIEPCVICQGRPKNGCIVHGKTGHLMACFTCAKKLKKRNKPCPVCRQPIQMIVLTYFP
SKKanGAS inh: inhibitors of SKKanGAS S. pyogenes growth in kanamycin (SK-promoter or general growth effect). 300,000 tested, 1.3% active. inhibition, % at 7.5 µM. BacTiter-Glo, 6 h. AID 1662;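 active means mean replicate score, as percent of positive control median, at least 50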;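 further: strain carries kanamycin resistance gene driven by streptokinase promoter and grows in 40 µg/ml kanamycin; loss of luminescence reflects streptokinase promoter inhibition or plain growth inhibition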
Beta cell apopt: blocks beta cell apoptosis; INS-1E cytokine-induced death, ATP luminescence, 48 h; percent of positive-control rescue, neutral wells zero; 300,000 tested, 0.8% active; protection from apoptosis, % (no concentration beside the values);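 active means Every replicate reaches about 75%, or at least half do and their mean reaches it too, limit read from the data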;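 further: higher means more ATP so stronger rescue from cytokine killing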
NR3A LBD binder: modulators (binders) of human NR3A ligand-binding domain. NR3A LBD differential scanning fluorimetry, Tm shift; 0% = protein alone, 100% = glycine-bound protein. Tm shift relative to glycine control, % at 25 µM. 340,000 tested, 2.5% active. AID 1259313;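 active means melting temperature shift of at least 10% of the positive control shift, at one fixed dose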
MPTP counter: mitochondrial membrane potential, counter-screen | shares compounds with MPTP inh | isolated mitochondria, Rhodamine 123 fluorescence | inhibition, % at 10 µM | 5,000 tested, 78% active | AID 624504; in the data active means inhibition above about 22%
MPTP swell DR: MPTP inhibition, dose response swelling confirmation; shares compounds with MPTP inh; isolated mitochondria swelling, absorbance; IC50, µM; 780 tested, 58% active; AID 651561; in the data active means IC50 below about 20 µM
MPTP cs DR: active in counter-screen for permeability transition pore inhibitors. shares compounds with MPTP inh. isolated mitochondria counterscreen, fluorescence read-out. IC50, µM. 780 tested, 49% active; in the data active means IC50 below about 80 µM
Hits are given with their value; n = inactive; x = not tested or not shown. A selection: hits, their analogues and other compounds. The true share with any hit is near 6.9%.

SMILES | MPTP inh | CSC inhib | Mdm2-MdmX inh | SKKanGAS inh | Beta cell apopt | NR3A LBD binder | MPTP counter | others
Cc1ccc(C)c(NC(=S)NC(=O)c2cncc(Br)c2)c1 | n | n | n | n | n | n | x
CCCN(CC1CC1)c1nc(N)c(C#N)c(CC#N)c1C#N | n | n | n | n | n | n | x
O=C(COc1ccccc1C(=O)O)Nc1nc2ccc([N+](=O)[O-])cc2s1 | 94 | n | n | n | n | 14 | 83
C=CCn1c(SCC2CCCCO2)nc2sc(CC)cc2c1=O (centres undefined) | 54 | n | n | n | n | n | 22
COc1cc(/C=C/C(=O)OCC(=O)c2c(N)n(C)c(=O)n(C)c2=O)ccc1OC(F)F | n | n | n | n | n | n | x
CCOc1ccc(N2C(=O)/C(=C/c3ccccc3)N=C2SC)cc1 | n | n | n | n | n | n | x
NS(=O)(=O)c1ccc(CNC(=O)c2ccc(Cl)c([N+](=O)[O-])c2)cc1 | n | n | n | n | n | n | x
NC(=O)c1ccc(N=Nc2c(O)c3ccccc3[nH]c2=O)cc1 | x | n | n | n | n | x | x
O=C1/C(=C/c2cccc(Br)c2)SC(=S)N1/N=C/c1cc([N+](=O)[O-])ccc1O | 61 | n | n | n | n | n | n | MPTP swell DR=15;MPTP cs DR=<2.5
COc1ccc(NS(=O)(=O)c2cccc(NC(=O)CCS(=O)(=O)c3ccccc3)c2)cc1 | 55.4 | x | n | n | n | n | n | MPTP swell DR=n;MPTP cs DR=57.4
O=C(Nc1cc(S(=O)(=O)N2CCCCC2)ccc1Cl)c1ccccc1NS(=O)(=O)c1ccc(F)cc1 | 97.1 | 82.6 | x | n | 129.9 | 20.8 | 60.2
O=C(CCl)N(c1ccccc1)c1ccccc1 | n | x | x | n | x | n | x
COc1ccc2c(c1)c(C(C)=O)c(C)n2CCc1ccccc1 | 67 | n | n | n | n | n | 76
S=C(Nc1ccc(Cl)cc1)NC1CCCCC1 | 82 | n | n | n | n | n | 93
O=c1cc(C(F)(F)F)[nH]c2ccc(C(F)(F)F)cc12 | 60.8 | n | n | n | n | n | 81.8
COc1cc([N+](=O)[O-])ccc1NC(=S)Nc1cc(C(=O)OC(C)C)cc(C(=O)OC(C)C)c1 | 92 | n | n | n | n | 12 | 84
COC(=O)c1cccc(NC(=S)NCc2ccc(Cl)cc2)c1 | 94.0 | n | n | 61.7 | n | n | 106.7
COc1c(O)c(O)c2oc(-c3ccccc3)cc(=O)c2c1OC | n | n | n | n | x | n | x
COc1ccc(OC)c(NC(=O)Nc2ccc(Cl)cc2)c1 | 91 | n | n | n | n | 28 | 69
COc1cccc(/C=N/Nc2snc(SC)c2C#N)c1O | 99 | n | n | n | 101 | 30 | 86
CC(=O)Nc1ccc(NC(=O)CCC(=O)OCC(=O)c2ccc(C)c([N+](=O)[O-])c2)cc1 | n | n | n | n | x | n | x
CCCCOc1ccc(Br)cc1CSC(=N)N | 82.8 | x | x | n | x | n | 108.0
COc1ccc(NC2=NCCC(=O)N2Cc2cccs2)cc1 | n | n | n | n | n | n | x
CC1Oc2ccccc2C=C1/C=N/Nc1ccc(C(=O)O)cc1 (centres undefined) | n | n | n | n | n | n | x
NC(=O)c1ccc(-c2noc(-c3ccccc3F)n2)cc1 | n | n | n | x | n | n | x
CCc1ccc(OCC(=O)NC(NC(=S)Nc2ccccc2OC)C(Cl)(Cl)Cl)cc1 (centres undefined) | 92.2 | n | n | n | n | n | 89.1
O=C(NCCCN1CCOCC1)c1cc(S(=O)(=O)N2CCCCC2)ccc1Cl | n | x | x | x | x | x | x
Cc1ccc(-c2nc3cccnc3o2)cc1NC(=O)COc1ccc(C(C)(C)C)cc1 | 85 | n | n | n | n | n | 23
COCc1cccc(-c2csc(C(C)(NC(C)=O)c3ccccc3)n2)c1 (centres undefined) | n | x | x | x | x | x | x
